# Shown are actives, neighbours in structure and some others; about 6.1% of the full set was active somewhere.
# ERG-DNA inh: qHTS for Small Molecule Inhibitors of the ERG Ets/DNA interaction | fluorescence polarization, His-ERG Ets domain / labelled DNA | Potency, µM (titrated, usually from 76.9 µM), for the others: top-dose FP activity, negative = inhibition, hits mostly inhibitors | 370,000 compounds, 0.028% hits | AID 624246, 2012; active = well fitted inhibition curve with a large enough effect in the polarisation, with a control signal flat; inconclusive = small, poorly fitted or top-dose-only effect, or effect the other way, or a change in a side signal; inactive = no such curve, though single readings can be large or run the other way; the % refers to the polarisation;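 note: polarization taken with two DNA probes labelled with fluorescein and Texas red; potency is the fitted concentration of half-maximal effect; % of control where 0% means no effect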
#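 His-tagged ERG Ets domain (1 uM in the protein solution; 300mM KCl, 50mM Tris-HCl, 1mM EDTA, 1mM DTT, pH 7.5) received compound, then a probe mix of 5 nM fluorescein-DNA and 100nM Texas-615-DNA. Fluorescence polarization was read for both dyes.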
# D1 potentiator: Potentiators of Human D1 Dopamine Receptor: qHTS; D(1A) dopamine receptor (Homo sapiens), P21728; HEK293 TREx D1 cells, calcium flux, dopamine EC20 potentiation; potentiation, % at 10 µM; 360,000 compounds, 0.036% hits; AID 504651, 2011; in the data active = potentiation above about 30%; note: 0% is about no effect
# Target sequence (P21728 whole entry, looked up): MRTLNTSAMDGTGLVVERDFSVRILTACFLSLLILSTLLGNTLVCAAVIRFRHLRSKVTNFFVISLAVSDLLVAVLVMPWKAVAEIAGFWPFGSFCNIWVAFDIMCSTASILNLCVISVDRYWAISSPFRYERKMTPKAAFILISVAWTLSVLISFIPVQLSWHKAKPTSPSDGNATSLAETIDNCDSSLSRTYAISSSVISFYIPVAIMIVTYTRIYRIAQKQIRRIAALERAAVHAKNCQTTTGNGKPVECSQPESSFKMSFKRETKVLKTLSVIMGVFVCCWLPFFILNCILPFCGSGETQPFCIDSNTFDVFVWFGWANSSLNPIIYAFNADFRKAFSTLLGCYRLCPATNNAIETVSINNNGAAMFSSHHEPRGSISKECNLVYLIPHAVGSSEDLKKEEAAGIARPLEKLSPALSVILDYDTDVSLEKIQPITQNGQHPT
# DRD3 agonist: qHTS of D3 Dopamine Receptor Agonist: qHTS; D3R DiscoveRx beta-arrestin cells, luminescence, 90 min; D(3) dopamine receptor (Homo sapiens), P35462; max activation, %; 410,000 compounds, 0.58% hits; in the data active = max activation above about 30%; note: 0% is about no effect
#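 Agonist-mode cell screen: cells plated at 1500/well and incubated overnight at 37 °C, then exposed to library compounds for 90 min at 37 °C. Detection reagent was added for 30–60 min at room temperature, and luminescence was read.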
# D1 ag: Allosteric Agonists of the Human D1 Dopamine Receptor: qHTS | D(1A) dopamine receptor (Homo sapiens), P21728 | HEK293 T-REx D1 cells, calcium flux, agonist mode | activation, % at 2 µM | 360,000 compounds, 1% hits | AID 504660, 2011; in the data active = activation above about 30%; note: 0% is about no effect
#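 Agonism was scored from calcium flux recorded over 180 s (1 read/s) after pintool compound addition, following a 10-cycle baseline. Cells were inducible force-coupled HEK293 TREx D1, plated overnight at 30 C and loaded with no-wash calcium dye.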
# D3 antag: qHTS of D3 Dopamine Receptor Antagonist: qHTS. D(3) dopamine receptor (Homo sapiens), P35462. D3R cells, DiscoveRx beta-arrestin luminescence, antagonist mode; active compounds read low. max response, negative = inhibition, %. 360,000 compounds, 2.5% hits. AID 652054, 2013; in the data active = max response below about -50%; inconclusive = no clear call, values can overlap the other calls; note: % is set by controls: 0 for no effect and ±100 for the full control effect
#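 Cells plated overnight at 1500 cells/well, then exposed to library compounds with dopamine controls for 90 minutes at 37 degrees C. DiscoveRx reagent added for 30–60 minutes at room temperature; luminescence read, quantitative HTS format.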
# D1 antag: Antagonist of Human D 1 Dopamine Receptor: qHTS; 360,000 compounds, 3.2% hits; activity change, negative = inhibition, % at 10 µM; D(1A) dopamine receptor (Homo sapiens), P21728; HEK293 TREx D1 cells, calcium flux, dopamine EC80; active compounds read low; AID 504652, 2011; in the data active = activity change below about -30%; note: % is set by controls: 0 for no effect and ±100 for the full control effect
#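 HEK293 T-REx cells expressing inducible, force-coupled D1 receptor; no-wash Ca dye, 30–90 min RT. Cmpd → 180 s read at 1 Hz → EC80 DA → 180 s read.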
# The depositor's hits bear a star; ? = inconclusive; · = no result shown; ! = not confirmed by another sample.
SMILES,ERG-DNA inh,D1 potentiator,DRD3 agonist,D1 ag,D3 antag,D1 antag
CCN(CC)S(=O)(=O)c1ccc(F)c(C(=O)OC2CC(C)OC2=O)c1 (stereo not given),-6%,-9,5,0,14,14
COc1cc(C)nc(NS(=O)(=O)c2ccccc2)n1,-2%,-2,6,2,25,-37*
CCCN1C2CCCC1CC(NC(=O)c1cc(OC)cc(OC)c1)C2 (stereo not given),0%,-9,1,-3,1,-34*
CN(C)CCOC(c1ccc(Cl)cc1)c1ccccn1 (stereo not given),-10%,-8,41*!,8,-2,-15
O=C(CN1CCCN(S(=O)(=O)c2ccc(F)cc2)CC1)Nc1cccc(F)c1,-9%,-12,-7,2,-7,-2
COc1ccc(NC(=O)CSc2nncs2)cc1OC,-11%,-6,-4,2,7,0
COc1ccc(NC(=O)CN2CCN(c3nc(-c4cccc(OC)c4)cs3)CC2)cc1,10%,-26,4,2,-9,-37*
COc1cc(/C=N/OCC(=O)NC2CCCCC2C)ccc1OCc1ccc(Cl)cc1 (stereo not given),4%,4,5,6,3,-9
CCN(CC(=O)NC1CCS(=O)(=O)C1)S(=O)(=O)c1cc(C)ccc1C (stereo not given),-5%,-12,3,0,6,-55*
COc1cc(/C=N/NC(N)=O)ccc1OC(=O)c1ccco1,-6%,-3,22,4,4,-35*
CCNc1nc(NCc2ccccc2)nc(SCC(N)=O)n1,-8%,-6,-11,2,-5,-7
COc1cc(C(=O)NCC(=O)N/N=C(/C)c2ccc3c(c2)CCCC3)cc(OC)c1OC,-11%,0,0,-2,-7,-24
Cc1ccccc1CS(=O)(=O)c1nnc([C@H](CC(C)C)NC(=O)OC(C)(C)C)o1,-2%,-1,-59,3,-66*,-17
COc1ccc(NC(=O)COc2nsnc2N2CCCCC2)cc1,-2%,0,4,4,36,-34*
NC(=S)N/N=C/c1cccc(O)c1O,4%,-3,24,1,13,4
CC1CCCCN1C(=O)CCS(=O)(=O)c1cc2c(cc1Cl)NC(=O)CO2 (stereo not given),-4%,-6,1,4,7,10
O=S1(=O)CC/C(=N/Nc2ccc(C(F)(F)F)cn2)c2cc(F)ccc21,6%,11,-8,0,-14,-52*
Cc1ccc(NC(=O)COC(=O)Cc2ccsc2)c(C)c1,0%,-3,9,0,3,-34*
Cc1ccnc(NS(=O)(=O)c2ccc(NC(=O)C3CCCNC3=O)cc2)n1 (stereo not given),-5%,2,0,1,4,10
c1ccc(CN2CCC(Nc3nc(-c4ccccc4)nc4ccccc34)CC2)cc1,1%,-2,-11,7,-2,-1
CC1Cc2nc(SCC(=O)NCC3CCCO3)n(C)c(=O)c2S1 (stereo not given),0%,0,14,1,-53*,0
COc1ccc(CN2CCN(c3ncnc4sc5c(c34)CC(C)CC5)CC2)cc1F (stereo not given),6%,-1,11,-2,·,18
COC(=O)c1sccc1S(=O)(=O)N1CCN(c2cc(Cl)ccc2C)CC1,4%,1,-5,5,·,1
Cc1cccn2c(=O)c(C=NCc3ccccc3)c(NCCO)nc12,·,-3,-6,0,-72*,8
Cc1cn([C@H]2C[C@H](O)[C@@H](/C=C/C(=O)NCC(c3ccccc3)c3ccccc3)O2)c(=O)[nH]c1=O,·,·,12,·,23,·
SMILES,ERG-DNA inh,D1 potentiator,DRD3 agonist,D1 ag,D3 antag,D1 antag
O=C1C(=O)c2ccccc2C(O)=C1c1ccccc1F,0%,-2,-41,-1,-72*,-8
Cn1cccc1/C=C1\CC(C(C)(C)C)C/C(=C\c2cccn2C)C1=O (stereo not given),4%,2,2,123*,35,-8
Cc1ccc(NC(=O)Cn2nc(-c3ccncc3)ccc2=O)cc1Cl,-1%,-1,1,0,·,-1
CC(C)(C)c1ccc(C(=O)NCCN2CCOCC2)cc1,1%,·,-4,·,1,·
COCCCNC(=S)N1CCCN(c2nc3c(C)c(C)ccc3cc2C#N)CC1,5%,-3,1,-1,-9,-42*
CC(C)Cc1[nH]c(=O)c(C#N)c2c1COC(C)(C)C2,2%,-5,1,1,5,-33*
CCCCNC(=O)c1onc(CSc2ccc(C)c(C)c2)c1C(=O)O,17%,-1,-4,1,-3,-32*
CC(C)C(=O)NC(=S)Nc1ccc(S(=O)(=O)NC2CCCCC2)cc1,-4%,-5,-10,11,-17,-32*
COc1ccc([N+](=O)[O-])cc1NC(=O)CS(=O)(=O)c1ccc(C)cc1,-9%,0,-14,3,84,11
O=C(CCNC(=O)Cn1ccc2ccccc2c1=O)NCCc1ccccc1Cl,1%,2,6,24,7,-4
O=C1N[C@@H](c2ccccc2)COC(=O)[C@H](Cc2ccc(F)cc2)CC/C=C/C[C@H]1CC(=O)N(CCO)Cc1ccccc1,-13%,·,-5,·,-12,·
CCC(=O)N1c2ccccc2CC1C(=O)NCCN1CCN(c2cccc(C)c2C)CC1 (stereo not given),7%,-1,-17,2,·,-8
COc1ccc2cc(S(=O)(=O)NCCCN3CCOCC3)ccc2c1,7%,6,-2,7,4,-15
O=C(N/N=C/c1ccc(-c2ccc([N+](=O)[O-])cc2)o1)c1cccnc1,3%,-4,6,4,-9,-42*
Cc1n[nH]c(=O)c2c1nnn2Cc1ccccc1Cl,13%,-7,6,0,0,-51*
CCc1cc(=O)oc2cc(OC(=O)CN3C(=O)NC4(CCCC4)C3=O)ccc12,-11%,-9,-2,3,-6,-30
CCS(=O)(=O)c1ccc(-c2csc(-c3ccc(Cl)cc3)n2)c(Cl)c1Cl,-3%,-5,10,2,-20,-33*

# High-throughput results as filed in PubChem BioAssay.
